Screening results: PubChem, National Center for Advancing Translational Sciences (NCATS)
MCF10A rerep – DNA re-replication induction in MCF 10a cells; AID 624296; MCF 10A DNA re-replication, Hoechst nuclear intensity, 48 h; 350,000 compounds, 2.9% hits; Potency, µM (doses to about 46.1 µM), usual class: activators; further: nearly all actives have a fitted effect of over 50% in size
RORgamma inh – blocks mouse ROR gamma transcriptional activity; P51450; Drosophila S2 Gal4-RORgamma UAS-luciferase reporter, 20 h; Potency, µM (titrated, usually from 53.6 µM), hits mostly inhibitors; 310,000 compounds, 5.4% hits; AID 2551; further: nearly all actives have a fitted effect of over 60% in size
Target sequence (P51450 whole entry, looked up, the tested form may be a part): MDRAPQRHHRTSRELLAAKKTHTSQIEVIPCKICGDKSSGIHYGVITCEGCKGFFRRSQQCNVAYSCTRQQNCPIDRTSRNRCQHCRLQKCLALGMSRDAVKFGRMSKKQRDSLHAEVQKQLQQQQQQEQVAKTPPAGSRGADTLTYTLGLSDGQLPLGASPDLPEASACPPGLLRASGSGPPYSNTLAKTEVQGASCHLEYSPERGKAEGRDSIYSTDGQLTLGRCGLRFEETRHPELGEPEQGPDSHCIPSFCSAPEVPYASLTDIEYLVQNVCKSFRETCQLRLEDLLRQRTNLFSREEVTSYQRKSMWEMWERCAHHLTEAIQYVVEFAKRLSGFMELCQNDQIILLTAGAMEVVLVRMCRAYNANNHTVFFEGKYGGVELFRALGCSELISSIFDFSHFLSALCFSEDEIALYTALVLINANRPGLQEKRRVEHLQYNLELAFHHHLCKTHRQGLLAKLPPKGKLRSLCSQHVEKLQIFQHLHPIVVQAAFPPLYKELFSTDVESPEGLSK
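Drosophila S2 cells stably expressing Gal4-DBD/mouse RORγ fusion under metallothionein promoter plus UAS-luciferase; compound 1 h, then 700 uM CuSO4 induction for 20 h at ambient temperature; inhibition read as reduced luminescence.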
ELG1 DNA repair – inhibitors of ELG1-dependent DNA repair in HEK293T cells | HEK293T ELG1-luciferase reporter, luminescence, 16 h; DNA damage induced by 5-fluorouridine | Potency, µM (series often up to 46.1 µM), hits mostly inhibitors | 330,000 compounds, 2.3% hits | AID 504467; further: nearly all actives have a fitted effect of over 55% in size
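Quantitative HTS, concentration-response format. 2,000 cells/well co-treated with 5-fluorouridine and compound, 16 hr in 5% CO2 at 37 °C; ONE-Glo luminescence read after 30 min.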
VP16 counter – counter-screen for ROR gamma inhibitors: Gal4-VP16 reporter; Potency, µM (doses to about 53.6 µM), most hits filed as inhibitors; Drosophila S2 Gal4-VP16 UAS-luciferase, luminescence, 20 h; AID 2546; 310,000 compounds, 3.5% hits;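 further: Gal4-VP16 expression switched on by copper sulfate through the metallothionein promoter; nearly all actives have a fitted effect of over 50% in size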
SW480 rereplic – DNA re-replication induction in SW480 cells. AID 624297. SW480 DNA re-replication, Hoechst DNA content imaging, 48 h. Potency, µM (series often up to 46.1 µM), most hits filed as activators. 340,000 compounds, 1.8% hits; further: nearly all actives have a fitted effect of over 55% in size
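Hoechst fluorescence of nuclei (405 nm excitation, 500-530 nm emission) measured by plate-scanning imager after 48 hr compound exposure at 37 C; re-replication scored as increased number of nuclei with elevated intensity.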
Hits are given with their value; - = inactive; ? = inconclusive; . = not tested or not shown; [ ] = remark or other dose. Most compounds without a hit are left out; they make up all but 10% or so of the library. The call rests on the fitted dose curve; in most records, active means well fitted curve in the direction sought with a large enough effect; inconclusive means small, poorly fitted or top-dose-only effect, or another doubt; inactive means no such curve, though single readings can be large; an effect the other way counts as inactive or inconclusive.

SMILES | MCF10A rerep | RORgamma inh | ELG1 DNA repair | VP16 counter | SW480 rereplic
O=C(NCc1ccc2c(c1)OCO2)c1cc(-c2ccccc2)c(N2CCOCC2)s1 | - | - | 18.3µM | - | -
Fc1ccc(-c2n[nH]c(=S)c3ccccc23)cc1 | - | 7.1µM | - | 16µM | -
O=C(Nc1ccc(Cl)cc1C(=O)Nc1ccccn1)c1ccco1 | - | 13µM | ? | ? | -
O=C(N/N=C/c1ccccc1)c1ccc2c(c1)OCO2 | - | ? | ? | 11µM | -
CCC(Sc1ccc2nnc(-c3ccc(F)cc3)n2n1)C(=O)OC (stereo unspecified) | - | 20µM | - | - | -
O=C(N/N=C/c1ccc([N+](=O)[O-])o1)c1cc(-c2ccc(-c3ccccc3)cc2)nc2ccccc12 | 0.92µM | 0.71µM | ? | 1.1µM | 1.3µM
O=C(Nc1ccccc1)c1cc(N2CCOCC2)nc2ccccc12 | - | - | ? | - | ?
COc1ccc(S(=O)(=O)N2c3ccccc3NC(=O)CC2C)cc1 (stereo unspecified) | - | - | - | - | -
CC(C(=O)NC(=O)NC1CCCCC1)N1CCN(c2ccc(O)cc2)CC1 (stereo unspecified) | - | . | - | . | -
Brc1ccc2nc(-c3cccs3)c(NCC3CCCO3)n2c1 (stereo unspecified) | 21µM | ? | ? | - | -
Nc1n[nH]c(N)c1N=Nc1ccccc1 | - | - | - | - | 16µM
Cc1cccc(N2CCN(C(=O)CN3C(=O)NC4(CCCCCC4)C3=O)CC2)c1C | ? | . | - | . | -
Cc1cccc2cc(C#N)c(NCCNC(=O)COc3ccccc3)nc12 | ? | ? | - | ? | -
O=[N+]([O-])c1ccc(O)c(/C=N/Nc2ccccn2)c1 | ? | 10µM | ? | 11µM | 1.3µM
COc1cc(/C=C/C(=O)c2ccc3c(c2)OCCO3)cc(Br)c1OCC(=O)N(C)C | ? | - | ? | ? | 4.6µM
Cc1nnc(NC(=O)c2cc(-c3ccco3)nc3ccccc23)s1 | . | . | - | . | .
O=C(NC(=S)NCC1COc2ccccc2O1)c1ccccc1 (stereo unspecified) | ? | - | - | - | -
COc1ccc(NC(=O)COC(=O)C(CC(C)C)N2C(=O)C3CC=CCC3C2=O)cc1Cl (stereo unspecified) | ? | - | - | 22µM | -
CN1C/C(=C/c2cccnc2)C(=O)/C(=C/c2cccnc2)C1 | 14.6µM | 5.62µM | ? | 2.82µM | ?
C[C@H](CO)N1C[C@H](C)[C@@H](CN(C)C(=O)Nc2ccc(C(F)(F)F)cc2)Oc2ccc(NC(=O)Cn3cnnn3)cc2C1=O | - | . | ? | . | -
COCC(=O)N1CCC(Oc2ccc(C(=O)NC(C)c3nc(C)sc3C)cc2)CC1 (stereo unspecified) | - | - | - | - | -
Cc1cc(NC(=O)CN2C(=O)c3ccccc3C2=O)no1 | - | - | - | - | -
C/C(=N\NC(=O)c1ccc(OC2CCCC2)cc1)c1ccc(O)cc1 | ? | 14.1µM | - | ? | -
CCCCN1C2CCCC1CC(NC(=O)c1cccc(Cl)c1)C2 (stereo unspecified) | - | -[1.91 µM] | - | - | -
CCn1c(=O)n(CC)c2cc(S(N)(=O)=O)c(C)cc21 | - | - | - | - | -
SMILES | MCF10A rerep | RORgamma inh | ELG1 DNA repair | VP16 counter | SW480 rereplic
Nc1ncnc(Oc2cccc3cccnc23)c1[N+](=O)[O-] | - | 4.5µM | ? | 8.9µM | ?
O=C(C[n+]1cc[nH]c1)c1ccc(Cl)cc1 | ? | - | - | - | -
COc1ccccc1OCCn1c(=S)[nH]c2ccccc21 | ? | 10µM | - | 10µM | ?
COc1ccc(-c2sc3cc4c(cc3c2C#Cc2cncn2C)OCO4)cc1 | - | . | - | . | -
CC(=C/c1ccccc1)/C=N/n1c(C)n[nH]c1=S | - | 8.9µM | - | 6.3µM | -
Oc1c(CN2CCCCC2)ccc2cccnc12 | - | . | . | . | 5.2µM
O=C(CNC(=O)c1ccccc1F)N/N=C/c1cc(Br)ccc1OCc1ccccc1 | - | - | 8.2µM | - | ?
CC(=O)c1ccc(Nc2nc3ccccc3nc2NS(=O)(=O)c2cccs2)cc1 | 15µM | - | 12µM | - | -
CCOC(=O)N1CCC(NC(=O)CSCc2nc(-c3ccc(OC)cc3)oc2C)CC1 | - | - | - | - | -
CC(C)N(C(=O)CN1CCN(C(=O)C2COc3ccccc3O2)CC1)C(C)C (stereo unspecified) | - | . | - | . | -
Cc1nc(NCc2ccccc2)c2nc(-c3ccccc3)n(C(C)CN(C)C)c2n1 (stereo unspecified) | . | 11µM | . | - | .
CC(C)C(C(=O)Nc1ccncc1)c1ccc(Cl)cc1 (stereo unspecified) | - | - | ? | ? | ?
COc1ccc(CCNC(=O)CCC(=O)n2ncc3cc(C)ccc32)cc1OC | - | - | - | - | -
Cc1ccccc1NC(=O)Cc1nc(COC(=O)c2ccc(Cl)c(S(N)(=O)=O)c2)cs1 | - | . | 5.2µM | . | -
COc1ccc(/C=N/NC(=O)c2ccc(N3CCCC3=O)cc2)cc1 | - | - | - | - | -
COc1ccc(OC)c(NC(=O)CS(=O)(=O)Cc2ccccc2)c1 | - | . | - | . | -
CCCOCCOC(=O)c1[nH]c2c(c1C)C(=O)CC(c1cc(OC)ccc1OC)C2 (stereo unspecified) | ? | ? | ? | - | 3.7µM
CCN(C(=O)COC(=O)c1cccnc1Nc1ccccc1F)C1CCS(=O)(=O)C1 (stereo unspecified) | - | - | ? | - | -
Cc1ccc(C)c(NC(=S)N2CCCC2)c1 | - | ? | - | ? | -
COc1ccc(CN2CCN(C(=O)CCC(=O)Nc3nnc(C(F)(F)F)s3)CC2)cc1F | - | ? | - | - | -
CCOC(=S)SCC(=O)N1CCc2cc(OC)ccc2C1C1C(=O)CCCC1=O (stereo unspecified) | ? | - | - | - | 10µM
CC1(C)OC(c2ccccc2)=C/C(=C\C=N\NC(=O)c2ccncc2)O1 | - | 0.4µM | ? | 0.56µM | -
CC(CCNC(=O)c1ccccc1)(CCNC(=O)c1ccccc1)[N+](=O)[O-] | - | . | . | . | -
COc1ccc(C(=O)N2CCC3(CCN(Cc4ccncc4)CC3)CC2)cc1 | . | - | . | - | .
COc1cc(N=C2C(=O)N3c4c(cccc42)C(C)=CC3(C)C)cc(OC)c1 | - | - | - | - | 21µM
SMILES | MCF10A rerep | RORgamma inh | ELG1 DNA repair | VP16 counter | SW480 rereplic
COc1ccc(Cl)cc1NC(=O)CN1CCC(n2nnc3cc(C)ccc32)CC1 | ? | - | 20.6µM | - | -
CC(C)Cn1c(N)c(C(=O)NCC2CCCO2)c2nc3ccccc3nc21 (stereo unspecified) | 2.1µM | - | 8.9µM | - | ?
Cc1ccc(C(=O)N/C(=C\c2ccco2)C(=O)N2CC(C)OC(C)C2)cc1C (stereo unspecified) | - | - | - | - | -
O=C(N/N=C1/CCc2ccccc21)C1CC1 | - | - | ? | - | -
N#CCCN(C(=O)CN1CCN(S(=O)(=O)c2ccc(Cl)s2)CC1)c1ccc(F)cc1 | - | . | - | . | -
Cc1ccc2oc3c(c(=O)c2c1)C(c1cccc(O)c1)N(c1ccccn1)C3=O (stereo unspecified) | - | ? | 16µM | ? | -
Cc1ccc(C(=O)Nc2c(C)n(C)n(-c3ccccc3)c2=O)cc1S(=O)(=O)N1CCCCC1 | - | . | - | . | -
CCC(CC)C(=O)N(CCc1ccc(OC)cc1)Cc1nc2ccccc2c(=O)[nH]1 | 23.1µM | 5.01µM | 23.1µM | 10µM | 20.6µM
O=C(Nc1ccc(OC(F)F)cc1)Nc1cccc(C(F)(F)F)c1 | ? | ? | - | 25.1µM | ?
